Reference: PubChem BioAssay
The source made the active and inactive calls.

Assays:
[1] = E. coli DRC41 culture turbidity changes, primary screen, E. coli filamentation inducer project, strain DRC41, OD650, 48 h (AID 1152);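 note: E. coli MC1000 strain DRC41 lacking acrAB efflux pump and sulA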; conditions: E. coli DRC41 (acrAB sulA), higher = more signal, called active from +8 up or from −8 down
[2] = small-molecule binders of probe aLefty1, primary screen, biochemical, small-molecule microarray, 635/667 nm fluorescence (AID 1153); conditions: higher = more signal;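 note: score merges spot fluorescence with signal-to-noise ratio from the scanned slide images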
[3] = PSAC antagonists in infected red cells, primary screen, cell-based, P. falciparum Indochina, OD700, 1 h (AID 1154); conditions: P. falciparum Indochina infected RBC osmotic lysis, higher = more signal, called active from +8 up or from −8 down
[4] = PSAC antagonists in infected red cells, primary screen, cell-based, P. falciparum Indochina, OD700, 2 h (AID 1155);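 note: lysis reports solute entry through the parasite surface anion channel PSAC; channel blockers reduce lysis of infected cells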; conditions: P. falciparum Indochina infected erythrocytes, osmotic lysis OD700; higher = more signal, called active from +8 up or from −8 down
[5] = osmotic lysis modulators in infected erythrocytes, primary screen, PSAC antagonist project, cell-based, P. falciparum Indochina, OD700, 3 h (AID 1156); conditions: higher = more signal, called active from +8 up or from −8 down
[6] = PSAC antagonists in infected red cells, primary screen, cell-based, P. falciparum Indochina, OD700, 18 h (AID 1157); conditions: P. falciparum Indochina infected erythrocytes, osmotic lysis OD700, 18 h; higher = more signal, called active from +8 up or from −8 down
[7] = modulators of S6 phosphorylation in cells, primary screen, cell-based, A549, cytoblot, luminescence, serum-stimulated (AID 1158); conditions: A549 phospho-S6 cytoblot, 5 h, higher = more signal;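 note: serum-stimulated A549 lung adenocarcinoma cells; signal is phosphorylated S6 detected by cytoblot immunostaining with HRP secondary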
[8] = target: NADPH oxidase 2 (Homo sapiens) (UniProt P04839); assay: NOX2-dependent H2O2 signal modulators, primary screen, NOX inhibitor project, cell-based, HEK293-NOX2, PMA-stimulated, Amplex Red fluorescence (AID 1159); conditions: 45 min, higher = more signal, called active from +8 up or from −8 down; note: test concentration not given here
NADPH oxidase 2 (Homo sapiens), sequence (P04839 whole entry, looked up): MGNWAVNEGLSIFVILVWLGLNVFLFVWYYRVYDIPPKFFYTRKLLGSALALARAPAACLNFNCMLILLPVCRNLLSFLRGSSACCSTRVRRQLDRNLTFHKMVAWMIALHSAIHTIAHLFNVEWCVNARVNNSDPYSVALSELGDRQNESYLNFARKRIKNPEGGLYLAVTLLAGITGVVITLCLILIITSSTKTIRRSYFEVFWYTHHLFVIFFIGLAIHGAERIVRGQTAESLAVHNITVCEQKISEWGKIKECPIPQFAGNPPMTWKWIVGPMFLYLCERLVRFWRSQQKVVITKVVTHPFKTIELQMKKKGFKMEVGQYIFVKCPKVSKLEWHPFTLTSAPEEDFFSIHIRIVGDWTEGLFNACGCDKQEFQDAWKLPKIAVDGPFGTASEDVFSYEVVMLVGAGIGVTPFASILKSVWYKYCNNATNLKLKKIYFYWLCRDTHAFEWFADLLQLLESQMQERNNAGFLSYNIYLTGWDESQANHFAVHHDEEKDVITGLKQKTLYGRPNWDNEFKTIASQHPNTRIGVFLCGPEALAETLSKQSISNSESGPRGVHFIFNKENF

[9] = target: NADPH oxidase 4 (Homo sapiens) (UniProt Q9NPH5); assay: NOX4-dependent H2O2 signal modulators, primary screen, NOX inhibitor project, cell-based, HEK293-NOX4, tetracycline-induced, Amplex Red fluorescence (AID 1160); conditions: 45 min, higher = more signal, called active from +8 up or from −8 down
NADPH oxidase 4 (Homo sapiens), sequence (Q9NPH5 whole entry, looked up): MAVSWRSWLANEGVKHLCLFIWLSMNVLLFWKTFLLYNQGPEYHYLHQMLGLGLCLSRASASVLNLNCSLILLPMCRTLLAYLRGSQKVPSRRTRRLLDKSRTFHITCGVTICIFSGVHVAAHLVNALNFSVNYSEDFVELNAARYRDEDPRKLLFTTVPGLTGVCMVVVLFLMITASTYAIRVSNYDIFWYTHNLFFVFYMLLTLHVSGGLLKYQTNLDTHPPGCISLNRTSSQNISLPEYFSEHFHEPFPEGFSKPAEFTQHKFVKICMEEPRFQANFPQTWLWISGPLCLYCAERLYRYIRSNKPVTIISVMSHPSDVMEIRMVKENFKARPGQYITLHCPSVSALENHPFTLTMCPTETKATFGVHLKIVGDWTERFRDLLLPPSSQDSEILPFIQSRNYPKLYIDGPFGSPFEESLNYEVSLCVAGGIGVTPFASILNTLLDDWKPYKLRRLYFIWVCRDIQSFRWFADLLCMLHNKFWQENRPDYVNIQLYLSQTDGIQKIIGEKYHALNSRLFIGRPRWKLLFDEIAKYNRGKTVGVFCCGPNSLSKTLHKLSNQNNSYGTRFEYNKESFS

[10] = target: NADPH oxidase 5 (Homo sapiens) (UniProt Q96PH1); assay: NOX5-dependent H2O2 signal modulators, primary screen, NOX inhibitor project, cell-based, HEK293-NOX5, Amplex Red fluorescence (AID 1161); conditions: HEK293-NOX5, ionomycin, 45 min, higher = more signal
NADPH oxidase 5 (Homo sapiens), sequence (Q96PH1 whole entry, looked up): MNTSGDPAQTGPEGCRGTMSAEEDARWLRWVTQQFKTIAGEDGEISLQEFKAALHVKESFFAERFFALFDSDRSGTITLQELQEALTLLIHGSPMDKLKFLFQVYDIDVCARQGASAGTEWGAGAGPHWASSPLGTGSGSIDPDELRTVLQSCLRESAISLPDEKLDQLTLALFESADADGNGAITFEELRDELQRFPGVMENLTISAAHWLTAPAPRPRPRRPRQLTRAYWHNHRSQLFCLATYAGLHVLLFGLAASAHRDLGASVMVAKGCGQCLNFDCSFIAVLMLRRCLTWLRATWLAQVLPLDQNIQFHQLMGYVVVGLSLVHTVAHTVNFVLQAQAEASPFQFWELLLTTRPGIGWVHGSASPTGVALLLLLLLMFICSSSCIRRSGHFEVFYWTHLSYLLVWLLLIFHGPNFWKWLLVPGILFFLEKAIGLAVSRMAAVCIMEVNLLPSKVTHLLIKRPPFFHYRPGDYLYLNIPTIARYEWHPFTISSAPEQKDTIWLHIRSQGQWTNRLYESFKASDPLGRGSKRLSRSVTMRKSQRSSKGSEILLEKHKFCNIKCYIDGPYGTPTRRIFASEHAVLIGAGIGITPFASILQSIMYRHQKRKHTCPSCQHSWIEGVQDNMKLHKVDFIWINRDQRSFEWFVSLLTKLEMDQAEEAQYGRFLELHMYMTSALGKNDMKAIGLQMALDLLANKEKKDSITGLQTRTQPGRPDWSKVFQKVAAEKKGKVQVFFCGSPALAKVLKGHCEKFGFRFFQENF

[11] = A549 cell viability effects, profiling panel, calcein-AM fluorescence, 48 h, basal (AID 1162); conditions: higher = more signal; note: test concentration not given here
[12] = adipocyte viability effects, profiling panel, cell-based, 3T3-L1 adipocytes, calcein-AM fluorescence, 48 h, basal (AID 1163); conditions: 3T3-L1 adipocytes viability, higher = more signal; note: test concentration not given here
[13] = HepG2 cell viability effects, profiling panel, calcein-AM fluorescence, 48 h, basal (AID 1164); conditions: higher = more signal; note: test concentration not given here
[14] = MM1S cell viability effects, profiling panel, calcein-AM fluorescence, 48 h, basal (AID 1165); conditions: higher = more signal;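 note: viability of MM1S multiple myeloma cells under basal unstimulated conditions; test concentration not given here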
[15] = basal RPMI8226 viability, no added stimulus, profiling panel, cell-based, calcein-AM fluorescence, 48 h, PK04 Diversity Set (AID 1166); conditions: RPMI8226 myeloma viability, higher = more signal;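 note: cells grown under basal conditions without added stimulus; test concentration not given here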
[16] = basal HepG2 mitochondrial membrane potential changes, profiling panel, cell-based, JC-1 fluorescence, 24 h, 100 nL compound (AID 1167); conditions: higher = more signal; note: test concentration not given here
[17] = basal 3T3-L1 adipocyte mitochondrial potential changes, profiling panel, cell-based, JC-1 fluorescence, 3T3-L1 adipocytes, 24 h, 100 nL compound (AID 1168); conditions: JC-1 mitochondrial fluorescence, higher = more signal, called active from +8 up or from −8 down; note: test concentration not given here
[18] = basal RPMI8226 mitochondrial membrane potential changes, profiling panel, cell-based, JC-1 fluorescence, 24 h, 100 nL compound (AID 1169); conditions: RPMI8226 myeloma, JC-1 mitochondrial potential fluorescence, higher = more signal; note: test concentration not given here
[19] = basal MM1S mitochondrial membrane potential changes, profiling panel, cell-based, JC-1 fluorescence, 24 h, 100 nL compound (AID 1170); conditions: higher = more signal; note: test concentration not given here
[20] = A549 lung cancer cell viability effects, profiling panel, resazurin fluorescence, 24 h, PK04 Diversity Set (AID 1171); conditions: higher = more signal, called active from +8 up or from −8 down; note: test concentration not given here

Row | SMILES | z-score [1] | composite z-score [2] | z-score [3] | z-score [4] | z-score [5] | z-score [6] | z-score [7] | z-score [8] | z-score [9] | z-score [10] | z-score [11] | z-score [12] | z-score [13] | z-score [14] | z-score [15] | z-score [16] | z-score [17] | z-score [18] | z-score [19] | z-score [20]
1 | COc1ccc([Si](C)(C)[C@H]2[C@H](CCn3cc([C@H](O)c4ccccc4)nn3)O[C@@]3(C(=O)N(Cc4cccc(N5C(=O)c6cccc7cccc5c67)c4)c4ccccc43)[C@@H]2C)cc1 | -0.749 (inactive) | -0.0141 | 1.23 (inactive) | -0.38 (inactive) | -0.58 (inactive) | 0.376 (inactive) | -0.0203 | 0.918 (inactive) | 1.57 (inactive) | 1.56 | -0.252 | 0.0344 | -0.506 | -0.342 | -1.56 | -0.411 | -1.63 (inactive) | -0.00407 | -0.319 | -0.884 (inactive)
2 | NC(=O)NCC#Cc1ccc2c(c1)[C@]1(C(=O)N2)[C@H](C(=O)Nc2nc3ccccc3s2)[C@H]2C(=O)O[C@H](c3ccccc3)[C@H](c3ccccc3)N2[C@@H]1c1ccc(O)cc1 | 0.996 (inactive) | 0.315 | 2.92 (inactive) | 2.35 (inactive) | 0.962 (inactive) | 1.19 (inactive) | -0.0609 | -0.23 (inactive) | -1.27 (inactive) | 0.16 | 0.234 | 1.28 | 0.28 | -0.614 | 0.76 | -3.35 | 0.588 (inactive) | -0.937 | -1.9 | 1.78 (inactive)
3 | CC(C)CCC[C@@H](C)[C@H]1CC[C@@]2(C)C3=C(CC[C@]12C)[C@@]1(C)CC[C@H](OC(=O)c2ccc(Br)cc2)C(C)(C)C1CC3 (stereo not given in full) | 3.37 (inactive) | -0.0559 | -0.571 (inactive) | -0.957 (inactive) | -0.149 (inactive) | -2.39 (inactive) | 1.62 | -1.07 (inactive) | 0.175 (inactive) | 0.929 | 0.986 | 0.889 | 2.04 | 0.109 | -0.269 | 1.14 | 0.599 (inactive) | 0.717 | -0.902 | -0.255 (inactive)
4 | CC1CC/C=C\[C@H]2OC34C=CCN(c5ccc6ccccc6c5)C(=O)[C@H]3N(C(CO)C(C)C)C(=O)[C@@H]4C2C(=O)O1 (stereo not given in full) | -0.488 (inactive) | 0.245 | 4.35 (inactive) | 1.06 (inactive) | 1.01 (inactive) | 0.674 (inactive) | -0.526 | 1.49 (inactive) | -0.0631 (inactive) | 1.68 | 0.534 | -0.443 | 0.468 | 0.36 | 0.251 | 0.356 | -0.328 (inactive) | 0.145 | -0.158 | -0.294 (inactive)
5 | C=C(C(=O)CC[C@H](OC(=O)c1cccnc1)c1ccc(CO)o1)C(C)C | -0.92 (inactive) | 0.333 | 1.73 (inactive) | -0.115 (inactive) | -0.158 (inactive) | -0.0363 (inactive) | -0.143 | 0.637 (inactive) | 0.123 (inactive) | -0.0889 | -0.242 | -0.449 | -0.676 | -0.66 | 0.202 | -2 | -1.78 (inactive) | 0.322 | -0.458 | -0.361 (inactive)
6 | C[C@@H](OCc1ccccc1)C1NC(=O)[C@@]23C(=O)N[C@@H](Cc4ccccc4)C2[C@H](C)[C@@]2(C)O[C@H]2C3/C=C/C/C=C\CNC(=O)CNC1=O (stereo not given in full) | -0.824 (inactive) | -0.012 | 1.53 (inactive) | 0.095 (inactive) | 0.543 (inactive) | -0.0634 (inactive) | -0.213 | 1.01 (inactive) | 1.32 (inactive) | 1.56 | 0.758 | 1.41 | -0.762 | 0.125 | -1.25 | -0.332 | -0.475 (inactive) | 0.158 | 0.146 | -0.694 (inactive)
7 | CC(C)OC(=O)CC(=O)CC(O)c1cccc(C#N)c1 (stereo not given) | 1.27 (inactive) | 0.273 | 1.65 (inactive) | -0.261 (inactive) | -1.36 (inactive) | -1.2 (inactive) | 1.29 | 0.247 (inactive) | 0.89 (inactive) | -0.0191 | 1.59 | 0.136 | 0.886 | 0.387 | 0.518 | 0.575 | 0.837 (inactive) | 0.105 | -1.56 | 0.481 (inactive)
8 | COCCOC(=O)N1C(=O)[C@@]2(c3cc(C#CCC(C(=O)OC)C(=O)OC)ccc31)[C@H](c1ccc(OCCO)cc1)N1[C@H](c3ccccc3)[C@H](c3ccccc3)OC(=O)[C@H]1[C@@H]2C(=O)N1CCN(c2ncccn2)CC1 | 1.89 (inactive) | 0.297 | 6.55 (inactive) | 1.35 (inactive) | 0.14 (inactive) | -0.0311 (inactive) | 1.72 | -0.105 (inactive) | -1.13 (inactive) | -4.4 | -0.828 | 1.2 | -0.709 | -0.0585 | -1.07 | -0.49 | 0.436 (inactive) | -0.262 | -1.53 | 1.83 (inactive)
9 | CCOC(=O)C[C@H]1[C@H](OC(=O)Cc2ccc3c(c2)OCO3)[C@@H](NC(=O)Cc2ccc(OC)cc2)c2cc(OCCCO)ccc2N1C(=O)c1ccccc1 | 1.53 (inactive) | 0.0903 | 1.8 (inactive) | 0.263 (inactive) | -0.729 (inactive) | -0.33 (inactive) | -0.295 | -1.25 (inactive) | 0.689 (inactive) | 0.267 | 0.208 | -0.0437 | 0.547 | 1.08 | 0.192 | 0.873 | -1.1 (inactive) | 0.192 | -0.606 | -0.0709 (inactive)
